# In all, about 190,000 compounds went through this assay and about 930 (0.49%) were called active. The list shows a part of the results. Results with a measured potency or affinity are listed apart. Unmarked numbers belong to inactive results.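 Rule for the calls: active = z-score of insulin promoter reporter brightness in nuclei below -3 at 5 µM, with at least 500 cells counted; inconclusive = wells with under 500 cells, flagged as toxic or sparse; inactive = the rest.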
# Experiment: decrease of insulin promoter-GFP reporter – imaging, high-content screening, mouse beta cells (AID 1628)
# Conditions: MIN6 insulin promoter GFP reporter, at 5 µM, active compounds read low
row,Compound,z-score
1,COc1ccc(C2/C=C\CN(S(=O)(=O)c3cccc4cccnc34)CC(=O)N2Cc2ccc(F)cc2)cc1 (stereo unspecified),7.49
2,Cn1ncc2c1ncn1nc(CCc3ccccc3)nc21,3.58
3,CCCCn1nnnc1SCC(=O)Nc1cccc(C)n1,-4.7 (active)
4,CCCN1C(=O)c2cccc3c(N4CCCCC4)ccc(c23)C1=O,3.75
5,c1ccc2nc(-c3ccc4c(c3)OCO4)ccc2c1,-0.48
6,Cc1cccc(NC(=O)Nc2ccc(C#N)cc2)n1,3.41
7,Cc1ccc(/C(C#N)=C\c2ccc(N3CCOCC3)o2)cc1,6.7
8,CC(=O)Nc1ccc(N=Cc2c(O)c(C(=O)Nc3ccccc3)cc3ccccc23)cc1,3.59
9,CCCNc1nc2c(c(=O)n(C)c(=O)n2C)n1CCc1ccccc1,-5.56 (active)
10,Nc1c(C(=O)O)sc2nc(-c3ccccc3)cc(-c3ccccc3)c12,4.64
11,COC(=O)[C@H]1[C@H](C(=O)OC)[C@@H](C(=O)OC)N(c2ccc(OC)cc2)[C@@H]1C(=O)OC,-4.45 (active)
12,CCOC(=O)c1nn(-c2ccc(Cl)cc2Cl)c(=N)c(C#N)c1C,10.8
13,CCc1cccc2cc3c(N)c(C(=O)Nc4ccc(S(=O)(=O)N5CCCC5)cc4)sc3nc12,8.59
14,CCOc1ccc(N2CC(C(=O)NCc3ccc(F)cc3)CC2=O)cc1 (stereo unspecified),-5.37 (active)
15,CC1(C)OC(=O)N(CC(=O)Nc2cccc(C(F)(F)F)c2)C1(C)O (stereo unspecified),0.44
16,O=S(=O)(c1ccc(OCC(O)CN2CCN(c3ccc(F)cc3)CC2)cc1)N1CCOCC1 (stereo unspecified),-4.17 (active)
17,CC(=O)Nc1nc(-c2ccc(Br)s2)cs1,5.02
18,CC(C)(O)C(O)COc1c2ccoc2cc2oc(=O)ccc12 (stereo unspecified),-0.51
19,CCCOC(=O)CSc1nnc(-c2ccc(Cl)cc2Cl)o1,-1.15
20,Cc1ccc(NC(=O)/C=C/c2ccc([N+](=O)[O-])s2)cc1,16.6
21,O=C(NC1CCCC1)c1c[nH]c2ccc(F)cc2c1=O,-3.28 (active)

row,Compound,z-score
1,CN1CCNC(=O)C1CC(=O)NCCC1=CCCCC1 (stereo unspecified),3.77
2,O=C(N/N=C\c1cn(-c2ccccc2)nc1-c1ccccc1)c1ccc(Br)o1,3.24
3,CCC(=O)NC(Nc1ncc(C)s1)(C(=O)OC)C(F)(F)F (stereo unspecified),0.55
4,O=C(Nc1ccccc1)c1ccccc1NS(=O)(=O)c1ccc(Cl)s1,-3.51 (active)
5,CCCC(=O)c1c(C)c2ccccc2n1C,3.01
6,CCOC(=O)c1sc2cc([N+](=O)[O-])cc(SCC(C)C)c2c1N,13.9
7,O=C(C1=C(O)C(=O)N(c2nccs2)C1c1ccccc1)c1cc2ccccc2o1 (stereo unspecified),13.5
8,COc1cccc2c(=O)n(CC(=O)Nc3cccc(F)c3)ccc12,3.43
9,CN(C)c1ccc(/C=C2\N=C(c3ccc(Cl)c([N+](=O)[O-])c3)NC2=O)cc1,4.65
10,CCOC(=O)c1sc2nc(CSc3ccccc3Cl)[nH]c(=O)c2c1C,1.87
11,COc1cccc(-c2nn(C)c3sc(C(=O)N4CCN(c5ccccn5)CC4)cc23)c1,-10.4 (active)
12,O=C(O)c1ccccc1N/N=C/c1c(Sc2nnnn2-c2ccccc2)nc2ccccn2c1=O,9.93
13,Cc1cccc(NC(=S)NNC(=O)c2csc(C(C)C)c2)c1,1.31
14,CC(=O)N1CCN(Cc2nc3cc(NC(=O)c4ccccc4)ccc3n2C)CC1,3.37
15,COc1cccc(C(=O)Nc2ccccc2C(=O)N2CCCC2)c1,3.3
16,Cc1ccc(/C=C/C(=O)O)cc1S(=O)(=O)NCCO,-4.14 (active)
17,O=C1c2ccccc2-n2c1nc1ccccc1c2=O,-2.2
18,CCN(CC)CCCC(C)Nc1c2ccc(Cl)cc2nc2ccc(OC)cc12 (stereo unspecified),12.4
19,COc1cc(OC)c(OC)cc1/C=C1\Oc2cc(OS(C)(=O)=O)ccc2C1=O,5.02
20,CCOC(=O)CC1C(=O)NCCN1c1nc2ccc(C)cn2c(=O)c1/C=C1\SC(=S)N(CC(C)C)C1=O (stereo unspecified),10.8
21,FC(F)(F)c1cccc(N2CCN(Cc3cccnc3)CC2)c1,-4.71 (active)

row,Compound,z-score
1,CN(C)c1ccc(/C=C/C(=O)c2c(O)c3ccccc3oc2=O)cc1,8.78
2,Cc1ccc(S(=O)(=O)NC(N)=NCCc2ccc(Cl)cc2)cc1,-4.29 (active)
3,Cc1[nH]c2ccccc2c1Cc1nnc(SCC(N)=O)o1,4.82
4,Cc1cc(/C=C2/C(=O)N(C)C(=S)N2C)ccc1N1CCCC1,15.4
5,Cn1c(/C(C#N)=C/c2ccc(-c3ccc(S(N)(=O)=O)cc3)o2)nc2ccccc21,4.53
6,Cc1c(C(=O)N2CCOCC2)[nH]c2c1C(=O)CC(c1ccccc1Cl)C2 (stereo unspecified),-3.07 (active)
7,O=C(COC(=O)c1cc(S(=O)(=O)N2CCOCC2)ccc1O)NCC1CCCO1 (stereo unspecified),3.77
8,CC1(C)Cc2c(ccc3ccccc23)C(c2cc3ccccc3oc2=O)=N1,4.19
9,CN(C)c1ncc(S(=O)(=O)c2ccc(Cl)cc2)c(-c2ccccc2)n1,-3.06 (active)
10,Cc1ccc(-n2c(O)c(/C=N/NC(=O)C3COc4ccccc4O3)c3ccccc3c2=O)cc1 (stereo unspecified),3.14
11,Cc1cc(C)cc(N=Cc2[nH]c3ccc(Br)c(Cl)c3c2O)c1,13.9
12,COC(=O)c1ccccc1NC(=S)N1CCC(N2CCCCC2)CC1,1.65
13,CCCCn1c(O)c(/C=C/C=C/C=Nc2ccccc2)sc1=S,4.72
14,Cc1cccc2cc3c(N)c(C(=O)N4CCCc5ccccc54)sc3nc12,6.25
15,Cc1ccc(C)c(NC(=S)N2CCCCCC2)c1,0.89
16,Clc1ccc2oc(-c3ccccn3)nc2c1,3
17,CCN(CC)c1ccc(/C=C(/C#N)c2nc3ccc(C)cc3[nH]2)c(OC(C)C)c1,10.8
18,CN(C)S(=O)(=O)c1ccc(N2CCN(S(=O)(=O)c3ccc(F)cc3)CC2)c(Cl)c1,-3.39 (active)
19,CCn1c2ccccc2c2nnc(SCC(=O)Nc3cc(C)on3)nc21,3.98
